From PubChem BioAssay (NCATS)
Where “and” joins values, the source holds several entries; their conditions need not be identical. Equal entries are not always repeated. Inconclusive results are not listed. Calls of active or inactive are those of the source. Unless noted, calls follow the shape of the dose curve; as a rule, active = well fitted curve in the direction sought with a large enough effect; inconclusive = small, poorly fitted or top-dose-only effect, or another doubt; inactive = no such curve, though single readings can be large; an effect the other way counts as inactive or inconclusive.

How the values were obtained:
[1] = target: Thioredoxin reductase 1, cytoplasmic (Rattus norvegicus) (UniProt O89049); test: qHTS Assay for Substrates of Mammalian Selenoprotein Thioredoxin Reductase 1 (TrxR1) (AID 488772);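 also: NADPH fluorescence in the first read after selenite addition and not the 8 min delta; series mostly up to about 57 µM; 0% is about no effect; a drop in NADPH fluorescence below the no-compound background marks a TrxR1 substrate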
Procedure, shortened: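 Quantitative HTS in Tris-HCl buffer at pH 7.5 with EDTA and Tween-20, using rat TrxR1, 400 uM NADPH and 400 uM selenite (final). A fall in initial NADPH fluorescence relative to background marked substrate behaviour.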

[2] = target: Thioredoxin reductase 1, cytoplasmic (Rattus norvegicus) (UniProt O89049); test: qHTS Assay for Inhibitors of Mammalian Selenoprotein Thioredoxin Reductase 1 (TrxR1) (AID 488773); details: Potency: inhibition;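 also: drop in NADPH fluorescence over an 8 min run after selenite addition; series mostly up to about 57 µM; % is scaled to controls: 0 for no effect and ±100 for the full control effect; nearly all actives have a fitted effect of over 40% in size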
Procedure, shortened: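 Steps: enzyme (90 nM) plus NADPH (400 uM final), 5 min at ~22 deg C; compound added, 15 min; selenite (400 uM final) added; fluorescence followed for 8 min. Concentration-response curves derived from the normalized delta values.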

[3] = target: Flap endonuclease 1 (Homo sapiens) (UniProt P39748); test: qHTS Validation Assay for the Inhibitors of Human Flap endonuclease 1 (FEN1) (AID 488816); also: % is scaled to controls: 0 for no effect and ±100 for the full control effect
Procedure, shortened: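 FEN1, dispensed as a 10 nM reagent, was preincubated with pin-transferred compounds for 15 min at room temperature before substrate was added (50 nM final). Plates were read at 0 and 15 min, and a four-parameter Hill equation was fitted to the concentration-response data.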

[4] = target: M-phase phosphoprotein 8 (Homo sapiens) (UniProt Q99549); test: qHTS Validation Assay for Inhibitors for MPP8 Chromodomain Interactions with Methylated Histone Tails (AID 488949); also: top concentration of the series differs between compounds; % is scaled to controls: 0 for no effect and ±100 for the full control effect; nearly all actives have a fitted effect of over 55% in size
Procedure, shortened: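 MPP8 (50 nM) was pre-bound to 50 nM biotinylated H3(1-18)K9me3 peptide in PBS pH 7.4 with 0.01% Tween-20. Compounds were then added for 30 min at room temperature, and complex disruption was read by AlphaScreen with streptavidin donor and nickel-chelate acceptor beads.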

[5] = target: Chromobox protein homolog 1 (Homo sapiens) (UniProt P83916); test: qHTS Validation Assay for Inhibitors of HP1-beta Chromodomain Interactions with Methylated Histone Tails (AID 488953);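 also: loss of AlphaScreen luminescence from HP1-beta binding biotinylated H3K9me3 peptide; series mostly up to about 110 µM; % is scaled to controls: 0 for no effect and ±100 for the full control effect; nearly all actives have a fitted effect of over 50% in size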
Procedure, shortened: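 Measured as loss of AlphaScreen luminescence from streptavidin donor and nickel acceptor beads (10 ug/mL final) bridging HP1-beta and biotin-H3(1-18)K9me3, each 50 nM. Compounds met the preassembled complex for 30 min at RT.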

[6] = target: Methanococcus maripaludis chaperonin (MmCpn) (UniProt Q6LX38); test: High-Throughput Screening for Modulators of Cytosolic Chaperonin Activity: MmCpn Primary Screen (AID 488978);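 also: 50 nM MmCpn enzyme hydrolysing 30 µM ATP at 37 °C; 0% is about no effect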
Procedure, shortened: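 MmCpn at 50 nM final was preincubated 5 min at RT with compound. ATP was then added at 30 uM final for 10 min at 37 C. ADP formed was detected by Transcreener HTRF (665/590 nm).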

[7] = target: Transient receptor potential cation channel subfamily V member 1 (Homo sapiens) (UniProt Q8NER1); test: HTS Assay for Compounds that Act as Enhancers of the Vanilloid Receptor 1 (AID 488979); also: 0% is about no effect
Procedure, shortened: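 TRPV1-expressing cells loaded with Fluo-8 calcium dye; compounds added and calcium influx read kinetically for 3 min (agonist phase), then capsaicin at EC20 added and read 2 min more for enhancement. Fluorescence ex 480/em 520 nm.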

[8] = target: Thyrotropin receptor (Homo sapiens) (UniProt P16473); test: qHTS Assay for Antagonists of the Thyroid Stimulating Hormone Receptor (AID 488980); also: series mostly up to about 58 µM; 0% is about no effect
Procedure, shortened: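 TSHR-transfected HEK293 cells (2000/well) in HEPES-buffered HBSS with 70 uM RO 20-1724 were stimulated with 4 nM TSH (EC80, final) in the presence of compound. cAMP was measured by HTRF competition after lysis and 30 min at RT.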

[9] = target: D(1A) dopamine receptor (Homo sapiens) (UniProt P21728); test: HTS Assay for Allosteric Agonists of the Human D1 Dopamine Receptor: Primary Screen for Agonists (AID 488981); also: 0% is about no effect
Procedure, shortened: (§1)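 Tetracycline-induced HEK293 T-REx cells force-coupled to calcium signalling were incubated overnight at 30 C and dye-loaded at room temperature. Calcium flux over 180 s after compound addition flagged agonists; a further 180 s read after EC20 dopamine flagged potentiators.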

[10] = target: D(1A) dopamine receptor (Homo sapiens) (UniProt P21728); test: HTS Assay for Allosteric Agonists of the Human D1 Dopamine Receptor: Primary Screen for Potentiators (AID 488982); also: 0% is about no effect
Procedure, shortened: as §1

[11] = Validation screen for small molecules that induce genotoxicity in human embryonic kidney (HEK293T) cells expressing luciferase-tagged ELG1 (AID 493106); also: 0% is about no effect
Procedure, shortened: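 Reporter-gene quantitative HTS in HEK293T cells carrying luciferase-tagged ELG1, whose level climbs under genotoxic stress. Compound exposure lasts 16 hr at 37 °C before luciferase detection.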

[12] = target: ATPase family AAA domain-containing protein 5 (Homo sapiens) (UniProt Q96QE3); test: Validation screen for small molecules that inhibit ELG1-dependent DNA repair in human embryonic kidney (HEK293T) cells expressing luciferase-tagged ELG1 (AID 493107);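 also: cells co-treated with the DNA-damaging agent 5-fluorouridine alongside compound; series mostly up to about 46 µM; % is scaled to controls: 0 for no effect and ±100 for the full control effect; inhibitors lower the ELG1-luciferase luminescence signal; nearly all actives have a fitted effect of over 70% in size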
Procedure, shortened: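 Quantitative HTS in HEK293T cells carrying luciferase-tagged ELG1, stimulated with 5-fluorouridine alongside compound for 16 hr. Loss of luciferase signal marks inhibition of ELG1 response.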

[13] = target: Thyrotropin-releasing hormone receptor (Homo sapiens) (UniProt P34981); test: qHTS for Small Molecule Agonists and Allosteric Enhancers of Human TRH Receptor: Validation Screen for Agonists (AID 493127;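 active = calcium activation more than 3 SD above the typical response in the agonist read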;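 also: intracellular calcium rise by fluo-8 fluorescence before TRH EC20 addition; 0% is about no effect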); details: TRH receptor agonist cell assay; at 2 µM; stronger effect = higher value
Procedure, shortened: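 Gq-coupled calcium mobilization in TRHR cells after compound addition, monitored kinetically with fluo-8 dye on an FDSS reader.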

[14] = qHTS for Inhibitors of Cell Surface uPA Generation: Validation Assay (AID 493164);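 also: RAW 264.7 macrophage cells exposed to compound for 18 h; 0% is about no effect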
Procedure, shortened: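 RAW 264.7, 4000 cells/well, o/n plating; cpd 7-pt 1:5 dilution 2.45 nM–38.3 uM final; 18 h, 37 C/5% CO2; ATP-Lite, 5 s luminescence exposure.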

[15] = target: Galactokinase (Homo sapiens) (UniProt P51570); test: qHTS Validation Assay for Inhibitors of Human Galactokinase (GALK) (AID 493189); also: 0% is about no effect
Procedure, shortened: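 GALK (5 nM) with 35 uM ATP and 100 uM galactose in HEPES pH 8.0 with MgCl2, NaCl, DTT and BSA. Reaction ran 1 h at room temperature. Residual ATP read by Kinase-Glo Plus luminescence.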

[16] = Nrf2 qHTS screen for inhibitors: Validation (AID 493153; active = well fitted inhibition curve with a large enough effect in the main read-out, with a control signal flat, not every such curve was filed as active); details: viability change: measured here: cytotoxicity max response
Procedure, shortened: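 Dose-response validation uses reporter A549 cells with firefly luciferase under an antioxidant response element. Compounds stay on cells 18-24 h at 37°C, and luminescence indicates Nrf2-driven transcription.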

[17] = target: D(1A) dopamine receptor (Homo sapiens) (UniProt P21728); test: HTS Assay for Allosteric Agonists of the Human D1 Dopamine Receptor: Primary Screen for Antagonists (AID 488983);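 also: calcium flux response to an EC80 dopamine challenge measured with no-wash dye; % is scaled to controls: 0 for no effect and ±100 for the full control effect; nearly all actives have a fitted effect of over 65% in size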
Procedure, shortened: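 Screening of inducible HEK293 T-REx D1 cells: compound first, EC80 dopamine 180 s later, each phase read kinetically for calcium over 180 s.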

[18] = target: ATP-dependent 6-phosphofructokinase (Trypanosoma brucei brucei) (UniProt O15648); test: qHTS Assay to Find Inhibitors of T. brucei phosphofructokinase: hit validation (AID 492961);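 also: luminescence reports ADP formed as PFK phosphorylates fructose-6-phosphate with ATP; series mostly up to about 51 µM; % is scaled to controls: 0 for no effect and ±100 for the full control effect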
Procedure, shortened: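 Reaction: 0.1 M triethanolamine pH 8.0, 5 mM MgCl2, F6P 0.5 mM, ATP 0.1 mM, PFK 1.25 nM, 45 min RT. Read-out: ADP-Glo luminescence. Analysis: concentration-response fits, classed by r2 and efficacy.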

Chain of Flap endonuclease 1 (Homo sapiens) (P39748 whole entry, looked up): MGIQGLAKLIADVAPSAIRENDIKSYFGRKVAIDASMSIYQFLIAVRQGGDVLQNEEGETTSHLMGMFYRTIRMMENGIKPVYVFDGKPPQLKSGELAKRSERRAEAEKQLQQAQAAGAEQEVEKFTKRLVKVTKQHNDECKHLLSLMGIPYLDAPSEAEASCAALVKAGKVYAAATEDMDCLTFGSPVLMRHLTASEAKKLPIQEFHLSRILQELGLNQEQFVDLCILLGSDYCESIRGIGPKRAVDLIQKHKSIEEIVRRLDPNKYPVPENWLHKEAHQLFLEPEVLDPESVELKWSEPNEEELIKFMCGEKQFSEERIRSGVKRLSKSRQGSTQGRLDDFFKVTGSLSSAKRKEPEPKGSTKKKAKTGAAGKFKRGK
Chain of Galactokinase (Homo sapiens) (P51570 whole entry, looked up): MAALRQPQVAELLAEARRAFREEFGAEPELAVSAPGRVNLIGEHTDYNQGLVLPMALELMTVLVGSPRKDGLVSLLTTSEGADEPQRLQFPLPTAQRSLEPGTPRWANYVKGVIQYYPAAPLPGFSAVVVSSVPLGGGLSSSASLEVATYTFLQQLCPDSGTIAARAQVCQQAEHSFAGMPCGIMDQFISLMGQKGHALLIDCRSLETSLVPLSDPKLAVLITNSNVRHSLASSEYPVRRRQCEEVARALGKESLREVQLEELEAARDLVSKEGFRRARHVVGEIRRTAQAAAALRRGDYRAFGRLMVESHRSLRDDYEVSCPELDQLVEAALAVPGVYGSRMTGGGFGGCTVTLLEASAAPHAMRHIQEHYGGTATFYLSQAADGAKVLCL
Chain of M-phase phosphoprotein 8 (Homo sapiens) (Q99549 whole entry, looked up): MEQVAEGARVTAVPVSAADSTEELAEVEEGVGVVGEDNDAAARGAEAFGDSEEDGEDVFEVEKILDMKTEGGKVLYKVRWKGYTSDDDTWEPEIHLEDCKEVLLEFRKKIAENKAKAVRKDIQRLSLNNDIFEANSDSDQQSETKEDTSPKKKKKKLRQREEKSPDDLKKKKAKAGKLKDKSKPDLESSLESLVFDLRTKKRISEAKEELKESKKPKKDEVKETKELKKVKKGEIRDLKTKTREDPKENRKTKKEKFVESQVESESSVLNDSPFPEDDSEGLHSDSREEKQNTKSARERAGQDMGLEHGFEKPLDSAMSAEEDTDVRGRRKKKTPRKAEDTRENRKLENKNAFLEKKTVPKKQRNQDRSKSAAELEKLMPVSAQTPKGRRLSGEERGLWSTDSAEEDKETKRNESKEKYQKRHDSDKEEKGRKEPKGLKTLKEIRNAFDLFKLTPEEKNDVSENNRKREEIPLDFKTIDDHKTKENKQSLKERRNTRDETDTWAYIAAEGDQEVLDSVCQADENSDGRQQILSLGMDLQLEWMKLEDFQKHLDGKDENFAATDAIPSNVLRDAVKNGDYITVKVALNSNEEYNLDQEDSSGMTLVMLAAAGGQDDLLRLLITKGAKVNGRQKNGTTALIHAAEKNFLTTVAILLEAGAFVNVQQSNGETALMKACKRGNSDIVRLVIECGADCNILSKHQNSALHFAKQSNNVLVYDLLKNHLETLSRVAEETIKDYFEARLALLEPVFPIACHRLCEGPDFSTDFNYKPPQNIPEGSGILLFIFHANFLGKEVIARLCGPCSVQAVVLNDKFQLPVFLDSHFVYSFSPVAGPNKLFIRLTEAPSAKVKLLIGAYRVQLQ
Chain of Transient receptor potential cation channel subfamily V member 1 (Homo sapiens) (Q8NER1 whole entry, looked up): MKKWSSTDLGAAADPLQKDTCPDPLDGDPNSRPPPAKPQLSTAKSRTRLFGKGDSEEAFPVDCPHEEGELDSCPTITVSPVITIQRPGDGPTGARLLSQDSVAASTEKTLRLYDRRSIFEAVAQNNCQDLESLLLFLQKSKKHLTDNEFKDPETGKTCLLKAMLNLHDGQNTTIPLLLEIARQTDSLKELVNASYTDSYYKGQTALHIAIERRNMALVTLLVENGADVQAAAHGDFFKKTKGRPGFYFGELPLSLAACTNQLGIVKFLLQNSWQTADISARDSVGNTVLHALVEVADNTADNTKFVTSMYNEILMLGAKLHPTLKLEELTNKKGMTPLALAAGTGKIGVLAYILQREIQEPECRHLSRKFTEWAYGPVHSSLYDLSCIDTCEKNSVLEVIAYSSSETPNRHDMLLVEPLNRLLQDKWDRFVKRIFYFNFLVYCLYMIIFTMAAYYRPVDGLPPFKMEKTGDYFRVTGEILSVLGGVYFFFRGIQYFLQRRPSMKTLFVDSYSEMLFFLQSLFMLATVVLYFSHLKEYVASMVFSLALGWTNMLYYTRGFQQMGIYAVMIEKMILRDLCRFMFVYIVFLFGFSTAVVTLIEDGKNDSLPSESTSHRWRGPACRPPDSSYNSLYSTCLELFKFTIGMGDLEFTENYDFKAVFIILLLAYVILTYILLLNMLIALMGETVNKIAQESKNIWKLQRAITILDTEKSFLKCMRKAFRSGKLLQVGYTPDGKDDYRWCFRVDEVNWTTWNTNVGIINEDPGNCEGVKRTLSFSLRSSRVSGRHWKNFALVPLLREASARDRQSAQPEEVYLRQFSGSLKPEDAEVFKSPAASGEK
Chain of Thioredoxin reductase 1, cytoplasmic (Rattus norvegicus) (O89049 whole entry, looked up): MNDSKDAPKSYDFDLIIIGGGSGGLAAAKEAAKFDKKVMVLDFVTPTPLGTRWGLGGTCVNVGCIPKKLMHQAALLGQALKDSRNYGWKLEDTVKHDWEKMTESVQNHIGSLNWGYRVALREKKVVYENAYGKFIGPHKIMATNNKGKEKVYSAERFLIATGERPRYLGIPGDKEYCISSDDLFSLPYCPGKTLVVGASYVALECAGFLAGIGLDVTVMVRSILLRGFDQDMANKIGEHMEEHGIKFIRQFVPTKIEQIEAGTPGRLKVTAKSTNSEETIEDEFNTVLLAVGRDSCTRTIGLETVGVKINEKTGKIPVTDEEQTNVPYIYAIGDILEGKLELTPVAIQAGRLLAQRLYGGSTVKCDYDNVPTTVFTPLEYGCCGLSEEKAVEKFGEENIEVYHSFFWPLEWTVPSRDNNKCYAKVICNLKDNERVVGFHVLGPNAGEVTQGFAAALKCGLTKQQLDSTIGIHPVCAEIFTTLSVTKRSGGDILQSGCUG
Chain of Chromobox protein homolog 1 (Homo sapiens) (P83916 whole entry, looked up): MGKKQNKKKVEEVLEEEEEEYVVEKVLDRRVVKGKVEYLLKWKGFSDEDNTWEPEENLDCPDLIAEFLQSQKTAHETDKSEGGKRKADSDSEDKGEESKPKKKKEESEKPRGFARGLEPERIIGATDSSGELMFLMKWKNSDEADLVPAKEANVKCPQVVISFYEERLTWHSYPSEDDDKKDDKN
Chain of Thyrotropin receptor (Homo sapiens) (P16473 whole entry, looked up): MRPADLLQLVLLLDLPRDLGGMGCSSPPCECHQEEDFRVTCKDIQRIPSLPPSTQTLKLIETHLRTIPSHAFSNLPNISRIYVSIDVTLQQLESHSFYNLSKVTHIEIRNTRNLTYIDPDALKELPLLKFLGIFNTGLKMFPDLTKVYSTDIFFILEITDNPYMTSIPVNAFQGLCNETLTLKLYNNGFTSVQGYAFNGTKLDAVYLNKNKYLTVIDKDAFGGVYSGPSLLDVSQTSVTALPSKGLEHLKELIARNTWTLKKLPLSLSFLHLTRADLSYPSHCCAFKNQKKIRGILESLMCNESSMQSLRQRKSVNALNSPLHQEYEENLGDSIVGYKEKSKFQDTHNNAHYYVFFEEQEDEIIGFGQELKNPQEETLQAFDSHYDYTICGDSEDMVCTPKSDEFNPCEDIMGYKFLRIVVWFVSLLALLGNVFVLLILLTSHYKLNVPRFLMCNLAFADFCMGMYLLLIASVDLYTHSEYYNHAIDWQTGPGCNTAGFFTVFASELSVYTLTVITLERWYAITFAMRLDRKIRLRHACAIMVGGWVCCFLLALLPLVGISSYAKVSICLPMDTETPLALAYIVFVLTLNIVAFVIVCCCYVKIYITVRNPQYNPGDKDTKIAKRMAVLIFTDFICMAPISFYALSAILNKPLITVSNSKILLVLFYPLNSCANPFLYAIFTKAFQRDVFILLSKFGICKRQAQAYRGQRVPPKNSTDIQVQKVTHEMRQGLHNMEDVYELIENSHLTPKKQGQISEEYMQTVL
Chain of Methanococcus maripaludis chaperonin (MmCpn) (Q6LX38 1-543): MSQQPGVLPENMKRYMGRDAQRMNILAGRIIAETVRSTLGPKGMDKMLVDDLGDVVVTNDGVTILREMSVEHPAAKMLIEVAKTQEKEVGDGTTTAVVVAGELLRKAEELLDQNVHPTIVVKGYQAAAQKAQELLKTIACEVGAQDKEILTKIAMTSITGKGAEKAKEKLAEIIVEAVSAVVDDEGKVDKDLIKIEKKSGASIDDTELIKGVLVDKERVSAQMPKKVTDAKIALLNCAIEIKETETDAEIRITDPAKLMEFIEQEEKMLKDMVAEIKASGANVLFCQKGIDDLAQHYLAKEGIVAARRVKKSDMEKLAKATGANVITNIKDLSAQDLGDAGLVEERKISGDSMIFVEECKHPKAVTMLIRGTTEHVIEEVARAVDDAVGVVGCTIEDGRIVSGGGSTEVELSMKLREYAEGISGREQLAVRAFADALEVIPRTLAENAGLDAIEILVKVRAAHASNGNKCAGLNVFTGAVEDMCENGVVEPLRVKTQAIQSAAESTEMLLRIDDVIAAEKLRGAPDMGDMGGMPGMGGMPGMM
Chain of Thyrotropin-releasing hormone receptor (Homo sapiens) (P34981 whole entry, looked up): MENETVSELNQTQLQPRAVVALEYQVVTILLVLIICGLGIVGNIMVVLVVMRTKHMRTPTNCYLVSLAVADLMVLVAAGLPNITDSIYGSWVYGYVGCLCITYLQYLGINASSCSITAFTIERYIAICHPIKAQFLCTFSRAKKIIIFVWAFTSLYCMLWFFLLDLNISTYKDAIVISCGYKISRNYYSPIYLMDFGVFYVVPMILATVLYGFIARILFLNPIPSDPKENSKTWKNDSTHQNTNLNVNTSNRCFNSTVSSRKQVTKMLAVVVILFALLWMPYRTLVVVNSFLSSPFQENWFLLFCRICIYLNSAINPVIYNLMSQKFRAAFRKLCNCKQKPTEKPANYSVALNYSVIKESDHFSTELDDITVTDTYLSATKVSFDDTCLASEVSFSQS

C[C@]12CCC3C(CC[C@H]4C[C@H](O)CC[C@]34C)C1CC[C@@H]2C(=O)CO (stereo partly drawn)
inactive: outcome [1] | Potency [2] | Potency [3] | Potency [4] | Potency [5] | outcome [6] | outcome [7] | outcome [8] | Potency [9] | outcome [10] | outcome [11] | Potency [12] | activation [13] 1.56% | outcome [14] | outcome [15]

NCCc1c[nH]c2ccccc12
-0.0651%: viability change [16]
inactive: outcome [1] | Potency [2] | Potency [3] | Potency [4] | Potency [5] | outcome [6] | outcome [7] | outcome [8] | Potency [9] | outcome [11] | activation [13] -0.438% | outcome [16] | outcome [14] | outcome [15]

O=C(Cc1ccc(Cl)c(Cl)c1)N1CCCCC1CN1CCCC1 (stereo not drawn)
7.56%: viability change [16]
inactive: outcome [1] | Potency [2] | Potency [3] | Potency [4] | Potency [5] | outcome [6] | outcome [7] | outcome [8] | Potency [9] | outcome [10] | outcome [11] | Potency [12] | activation [13] 1.12% | outcome [16] | outcome [14] | outcome [15]

CC(=O)[C@H]1CCC2C3CC[C@H]4C[C@H](O)CC[C@]4(C)C3CC[C@@]21C (stereo partly drawn)
inactive: outcome [1] | Potency [2] | Potency [3] | Potency [4] | Potency [5] | outcome [6] | outcome [7] | outcome [8] | Potency [9] | outcome [10] | Potency [17] | outcome [11] | Potency [12] | activation [13] -6% | outcome [16] | outcome [14] | outcome [15]
-0.378%: viability change [16]

C=CCN1CC[C@]23CCCCC2[C@H]1Cc1ccc(O)cc13 (stereo partly drawn)
inactive: outcome [1] | Potency [2] | Potency [3] | Potency [4] | Potency [5] | outcome [6] | outcome [7] | outcome [8] | Potency [9] | outcome [10] | Potency [18] | outcome [11] | Potency [12] | activation [13] 2% | outcome [16] | outcome [14] | outcome [15]
-5%: viability change [16]

O=C(O)[C@@H]1CCN1
inactive: outcome [1] | Potency [2] | Potency [3] | Potency [4] | Potency [5] | outcome [6] | outcome [7] | outcome [8] | Potency [9] | outcome [10] | outcome [11] | Potency [12] | activation [13] 0.75% | outcome [16] | outcome [14] | outcome [15]
8.8%: viability change [16]

NCCc1c[nH]c2ccc(O)cc12
inactive: outcome [1] | Potency [2] | Potency [3] | Potency [4] | Potency [5] | outcome [6] | outcome [7] | outcome [8] | Potency [9] | outcome [10] | outcome [11] | Potency [12] | activation [13] 1.44% | outcome [16] | outcome [14] | outcome [15]
0.321%: viability change [16]

NCc1cc(=O)[nH]o1
inactive: outcome [1] | Potency [2] | Potency [3] | Potency [4] | Potency [5] | outcome [6] | outcome [7] | outcome [8] | Potency [9] | outcome [10] | outcome [11] | Potency [12] | activation [13] -4.19% | outcome [16] | outcome [14] | outcome [15]
4.87%: viability change [16]

c1ccc(C2(c3ccccc3)CC2C2=NCCN2)cc1 (stereo not drawn)
-1.31%: viability change [16]
inactive: outcome [1] | Potency [2] | Potency [3] | Potency [4] | Potency [5] | outcome [6] | Potency [9] | outcome [10] | Potency [18] | outcome [11] | Potency [12] | outcome [16] | outcome [14]

NC1CC1c1ccccc1 (stereo not drawn)
inactive: outcome [1] | Potency [2] | Potency [3] | Potency [4] | Potency [5] | outcome [7] | outcome [8] | outcome [11] | Potency [12] | activation [13] 1.44% | outcome [16] | outcome [14] | outcome [15]
-9.56%: viability change [16]

NC(N)=NOCCC(N)C(=O)O (stereo not drawn)
0.756%: viability change [16]
inactive: outcome [1] | Potency [2] | Potency [3] | Potency [4] | Potency [5] | outcome [6] | outcome [7] | outcome [8] | Potency [9] | outcome [10] | outcome [11] | Potency [12] | activation [13] 0.375% | outcome [16] | outcome [14] | outcome [15]

O=C1CCCN1CC#CCN1CCCC1
3.92%: viability change [16]
inactive: outcome [1] | Potency [2] | Potency [3] | Potency [4] | Potency [5] | outcome [6] | outcome [7] | outcome [8] | Potency [9] | Potency [17] | outcome [11] | Potency [12] | activation [13] 3.06% | outcome [16] | outcome [14] | outcome [15]

c1ccc2sc(C3(N4CCCCC4)CCCCC3)cc2c1
inactive: outcome [1] | Potency [2] | Potency [3] | Potency [4] | Potency [5] | outcome [6] | outcome [7] | outcome [8] | Potency [9] | outcome [10] | outcome [11] | Potency [12] | activation [13] -13.1% | outcome [16] | outcome [14] | outcome [15]
-6.89%: viability change [16]

CCCN1CCO[C@@H]2c3cc(O)ccc3OC[C@H]21
-0.639% and -4.02%: viability change [16]
inactive: outcome [1] | Potency [2] | Potency [3] | Potency [4] | Potency [5] | outcome [6] | outcome [7] | outcome [8] | Potency [9] | outcome [10] | Potency [17] | outcome [11] | Potency [12] | activation [13] 1.06% and 0% | outcome [16] | outcome [14] | outcome [15]

NC(CCP(=O)(O)O)C(=O)O (stereo not drawn)
2.18%: viability change [16]
inactive: outcome [1] | Potency [2] | Potency [3] | Potency [4] | Potency [5] | outcome [6] | outcome [7] | outcome [8] | Potency [9] | outcome [10] | outcome [11] | Potency [12] | activation [13] -3% | outcome [16] | outcome [14] | outcome [15]
